Our source for the outcome and AC50 values is PubChem BioAssay (EPA / NIEHS).

Each structure is given as a SMILES string. Records with an inconclusive call do not appear. Activity calls are given as the source filed them. How the source made its calls: active means hit-call score of the fitted dose curve at least 0.9, where 1 is the maximum; inconclusive means response in the unintended direction; inactive means score below 0.9.

rat Monoamine Oxidase, MAO-B, Central (MAOBC), Maob (gene 25750), sequence (P19643 whole entry, looked up): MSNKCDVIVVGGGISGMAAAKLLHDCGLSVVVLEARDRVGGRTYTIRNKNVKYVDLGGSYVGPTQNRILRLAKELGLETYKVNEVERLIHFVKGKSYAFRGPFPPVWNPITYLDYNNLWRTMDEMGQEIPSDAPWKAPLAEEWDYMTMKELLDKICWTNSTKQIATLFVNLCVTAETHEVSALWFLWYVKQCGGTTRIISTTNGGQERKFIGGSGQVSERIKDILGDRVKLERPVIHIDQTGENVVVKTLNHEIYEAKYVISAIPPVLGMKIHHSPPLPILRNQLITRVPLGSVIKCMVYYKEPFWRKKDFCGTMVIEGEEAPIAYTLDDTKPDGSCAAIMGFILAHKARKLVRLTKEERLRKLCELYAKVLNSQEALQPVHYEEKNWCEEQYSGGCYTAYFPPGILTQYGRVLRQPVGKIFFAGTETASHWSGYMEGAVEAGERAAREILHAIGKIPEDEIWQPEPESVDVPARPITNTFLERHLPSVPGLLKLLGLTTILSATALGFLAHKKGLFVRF
human Tyrosine Protein Kinase Receptor Tie-2 (Tie2), TEK (gene 7010), sequence (Q02763 whole entry, looked up): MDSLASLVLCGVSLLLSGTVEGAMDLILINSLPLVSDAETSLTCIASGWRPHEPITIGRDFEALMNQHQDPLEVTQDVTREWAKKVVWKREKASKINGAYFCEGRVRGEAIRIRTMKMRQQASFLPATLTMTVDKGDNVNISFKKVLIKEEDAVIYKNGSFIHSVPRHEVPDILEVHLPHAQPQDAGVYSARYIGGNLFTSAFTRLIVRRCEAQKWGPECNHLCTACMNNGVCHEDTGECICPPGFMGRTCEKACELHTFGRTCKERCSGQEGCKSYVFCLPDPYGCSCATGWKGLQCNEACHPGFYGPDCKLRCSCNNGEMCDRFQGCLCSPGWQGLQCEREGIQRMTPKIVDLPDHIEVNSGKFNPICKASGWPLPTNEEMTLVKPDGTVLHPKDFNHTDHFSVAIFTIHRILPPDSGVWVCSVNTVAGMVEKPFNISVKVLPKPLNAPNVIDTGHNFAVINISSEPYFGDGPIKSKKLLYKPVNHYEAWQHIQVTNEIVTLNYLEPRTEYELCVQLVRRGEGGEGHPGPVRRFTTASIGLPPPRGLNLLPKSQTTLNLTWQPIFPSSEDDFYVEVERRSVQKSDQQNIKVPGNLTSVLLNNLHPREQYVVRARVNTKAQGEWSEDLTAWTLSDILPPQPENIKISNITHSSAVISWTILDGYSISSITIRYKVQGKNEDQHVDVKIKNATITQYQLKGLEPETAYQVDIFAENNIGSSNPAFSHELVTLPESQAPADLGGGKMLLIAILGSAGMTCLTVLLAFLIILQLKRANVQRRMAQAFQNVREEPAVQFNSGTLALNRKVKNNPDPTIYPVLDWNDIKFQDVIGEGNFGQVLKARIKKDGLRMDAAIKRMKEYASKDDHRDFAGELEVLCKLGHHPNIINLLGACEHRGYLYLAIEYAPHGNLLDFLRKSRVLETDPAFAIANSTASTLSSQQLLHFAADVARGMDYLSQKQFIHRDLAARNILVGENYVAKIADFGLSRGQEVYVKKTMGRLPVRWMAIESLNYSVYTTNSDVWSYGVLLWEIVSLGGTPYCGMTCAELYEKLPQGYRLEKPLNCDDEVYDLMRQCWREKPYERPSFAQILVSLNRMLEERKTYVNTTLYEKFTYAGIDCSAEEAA
Bile acid receptor (Homo sapiens), sequence (Q96RI1 whole entry, looked up): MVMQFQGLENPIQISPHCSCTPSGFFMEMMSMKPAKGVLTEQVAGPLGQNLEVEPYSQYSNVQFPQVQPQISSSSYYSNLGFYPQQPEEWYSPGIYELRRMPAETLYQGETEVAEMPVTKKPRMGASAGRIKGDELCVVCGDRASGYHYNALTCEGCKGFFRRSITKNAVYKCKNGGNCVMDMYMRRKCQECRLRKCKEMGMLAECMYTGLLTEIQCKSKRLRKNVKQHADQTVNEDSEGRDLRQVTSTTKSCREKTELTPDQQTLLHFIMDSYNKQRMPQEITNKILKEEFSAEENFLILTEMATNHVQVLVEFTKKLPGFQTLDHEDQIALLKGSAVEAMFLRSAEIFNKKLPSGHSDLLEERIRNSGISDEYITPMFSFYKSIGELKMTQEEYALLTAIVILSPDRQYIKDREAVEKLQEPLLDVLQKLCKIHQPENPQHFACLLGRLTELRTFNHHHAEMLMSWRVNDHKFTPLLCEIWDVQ
human Phosphatase and Tensin Homolog (PTEN), PTEN (gene 5728), sequence (P60484 whole entry, looked up): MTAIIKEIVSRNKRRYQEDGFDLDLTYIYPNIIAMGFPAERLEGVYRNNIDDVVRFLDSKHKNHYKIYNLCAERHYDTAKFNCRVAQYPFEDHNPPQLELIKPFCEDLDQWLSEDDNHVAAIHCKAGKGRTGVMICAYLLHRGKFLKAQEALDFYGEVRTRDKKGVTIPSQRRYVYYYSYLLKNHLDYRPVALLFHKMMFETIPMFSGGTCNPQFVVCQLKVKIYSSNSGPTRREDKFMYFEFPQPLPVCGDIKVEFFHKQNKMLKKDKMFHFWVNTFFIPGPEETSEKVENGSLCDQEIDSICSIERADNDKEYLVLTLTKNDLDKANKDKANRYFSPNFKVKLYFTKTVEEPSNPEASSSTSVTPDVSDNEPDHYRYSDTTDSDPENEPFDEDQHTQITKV
human p21 Activated Kinase 4 (PAK4), PAK4 (gene 10298), sequence (O96013 whole entry, looked up): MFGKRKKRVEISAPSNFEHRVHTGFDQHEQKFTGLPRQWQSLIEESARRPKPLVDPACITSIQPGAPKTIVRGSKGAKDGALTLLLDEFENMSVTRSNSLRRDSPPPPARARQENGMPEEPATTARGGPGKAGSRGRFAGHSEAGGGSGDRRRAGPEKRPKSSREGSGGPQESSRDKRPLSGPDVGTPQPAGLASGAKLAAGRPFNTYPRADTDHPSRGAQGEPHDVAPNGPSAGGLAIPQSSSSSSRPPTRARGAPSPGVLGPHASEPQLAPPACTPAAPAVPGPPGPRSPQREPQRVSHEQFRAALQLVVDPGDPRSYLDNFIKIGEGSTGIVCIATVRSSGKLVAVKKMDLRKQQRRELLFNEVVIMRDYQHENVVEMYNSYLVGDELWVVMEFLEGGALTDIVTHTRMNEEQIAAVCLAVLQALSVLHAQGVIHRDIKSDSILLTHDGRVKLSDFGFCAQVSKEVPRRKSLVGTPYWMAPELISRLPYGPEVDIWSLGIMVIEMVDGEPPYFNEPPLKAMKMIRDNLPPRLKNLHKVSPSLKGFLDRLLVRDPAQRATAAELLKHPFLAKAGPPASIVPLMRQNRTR

The target of one assay is human MET Proto-Oncogene, Receptor Tyrosine Kinase (MET), MET (gene 4233) (UniProt P08581). As to the kind of experiment: NVS_ENZ_hMet: NovaScreen (NVS) Enzymatic Assay for human MET Proto-Oncogene, Receptor Tyrosine Kinase (MET) (AID 2283180). In short, it runs like this: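 Cell-free MET kinase assay using recombinant protein and fluorescent substrate, with mobility-shift separation; read 1 h after dosing. Primary duplicate at 25 uM; actives in singleton concentration-response to 50 uM maximum. Signal loss versus DMSO.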
For `O=c1[nH]cnc2c1ncn2[C@H]1CC[C@@H](CO)O1`, the result was inactive.

`Cc1ncc([C@@H](CCCCCCc2ccc3c(n2)NCCC3)CC(=O)O)cn1`: the molecule was classed as inactive.

On to `CCCC(CCC)C(=O)O`, for which the call was inactive.

Take `COCC(C)OCC(C)O` (stereo not drawn): the result was inactive.

For the molecule `O=C(Oc1ccccc1)c1cccc(C(=O)Oc2ccccc2)c1`, the molecule was classed as inactive.

Take `NCCO`: the result was inactive.

The AC50 is the concentration at which the activity in the assay is half-maximal. Take `CCCCCCCCCCCCCCOS(=O)(=O)O`: the AC50 is 18.5 µM (active).

Regarding `N[C@@H](Cc1cc(I)c(Oc2ccc(O)c(I)c2)c(I)c1)C(=O)O`, the result was inactive.

With `COc1ccc(OC(F)(F)F)cc1CN[C@H]1CCCN[C@H]1c1ccccc1`, the molecule was called inactive.

The target of a further assay is human Matrix Metalloproteinase-1 (MMP1), MMP1 (gene 4312) (UniProt P03956). Kind of assay: NVS_ENZ_hMMP1: NovaScreen (NVS) Enzymatic Assay for human Matrix Metalloproteinase-1 (MMP1) (AID 2283181). In short, it runs like this:
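Human MMP1 enzyme activity measured by fluorescence 1 h after dosing, cell-free, with a specific substrate. Screened in duplicate at 25 uM; hits (e.g. 30% inhibition) run in concentration-response up to 50 uM; loss of signal versus DMSO.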
Regarding `CCN(Cc1cccc(S(=O)(=O)O)c1)c1ccc(C(=C2C=CC(=[N+](CC)Cc3cccc(S(=O)(=O)O)c3)C=C2)c2ccccc2S(=O)(=O)[O-])cc1`, the outcome was inactive.

For `NCCO`, the molecule was classed as inactive.

For the molecule `CCCCCCCCCCCCCCOS(=O)(=O)O`, the outcome was inactive.

For `O=C(O)CCN(C1(C(=O)NO)CCCC1)S(=O)(=O)c1ccc(Oc2ccc(F)cc2)cc1`, the AC50 is 3.49 µM (active).

The target of another assay is human p21 Activated Kinase 4 (PAK4), PAK4 (gene 10298) (UniProt O96013). As to the kind of experiment: NVS_ENZ_hPAK4: NovaScreen (NVS) Enzymatic Assay for human p21 Activated Kinase 4 (PAK4) (AID 2283189). The procedure, abridged:
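Cell-free recombinant human PAK4 activity assay; fluorescent substrate and product separated by electrophoretic mobility shift, read 1 h after dosing. Initially tested in duplicate at 25 uM, relative to DMSO baseline.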
For `O=c1[nH]cnc2c1ncn2[C@H]1CC[C@@H](CO)O1`, the call was inactive.

Take `Cc1ncc([C@@H](CCCCCCc2ccc3c(n2)NCCC3)CC(=O)O)cn1`: the molecule was classed as inactive.

In the case of `CCCC(CCC)C(=O)O`, the result was inactive.

Regarding `O=C(Oc1ccccc1)c1cccc(C(=O)Oc2ccccc2)c1`, the outcome was inactive.

For `CCc1c(C(=O)NN2CCCCC2)nn(-c2ccc(Cl)cc2Cl)c1-c1ccc(Br)cc1`, the molecule was called inactive.

As to `CC1(C)NC(=O)NC1=O`, the molecule was classed as inactive.

Take `N[C@@H](Cc1cc(I)c(Oc2ccc(O)c(I)c2)c(I)c1)C(=O)O`: the call was inactive.

As for `O=C(OCCCCCOC(=O)c1ccccc1)c1ccccc1`, the outcome was inactive.

Take `CC(C)(C)c1ccccc1`: the outcome was inactive.

The next assay concerns the target human Phosphatase and Tensin Homolog (PTEN), PTEN (gene 5728) (UniProt P60484). As to the kind of experiment: NVS_ENZ_hPTEN: NovaScreen (NVS) Enzymatic Assay for human Phosphatase and Tensin Homolog (PTEN) (AID 2283203). The procedure, abridged:
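Cell-free recombinant human PTEN with fluorescent substrate; product separated by electrophoretic mobility shift and read by fluorescence 1 h after dosing. Primary screen in duplicate at 25 uM, actives followed in concentration series versus DMSO.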
Turning to `O=c1[nH]cnc2c1ncn2[C@H]1CC[C@@H](CO)O1`, the call was inactive.

For the molecule `Cc1ncc([C@@H](CCCCCCc2ccc3c(n2)NCCC3)CC(=O)O)cn1`, the molecule was called inactive.

In the case of `CCCC(CCC)C(=O)O`, the result was inactive.

In the case of `COCC(C)OCC(C)O` (stereo not drawn), the result was inactive.

Consider `O=C(Oc1ccccc1)c1cccc(C(=O)Oc2ccccc2)c1`, for which the call was inactive.

Take `CCc1c(C(=O)NN2CCCCC2)nn(-c2ccc(Cl)cc2Cl)c1-c1ccc(Br)cc1`: the molecule was classed as inactive.

Regarding `NCCO`, the result was inactive.

On to `CCOC(=O)C(C)(C)Oc1ccc(Cl)cc1`, for which the call was inactive.

As to `O=C(O)c1[nH]n(-c2ccc(S(=O)(=O)O)cc2)c(=O)c1N=Nc1ccc(S(=O)(=O)O)cc1`, the result was inactive.

Turning to `O=C(O)C1(C(=O)Nc2ccc(Cl)cc2Cl)CC1`, the AC50 is 3.91 µM (active).

Take `O=C(OCCCCCOC(=O)c1ccccc1)c1ccccc1`: the molecule was called inactive.

For another assay, the target named is human Protein Tyrosine Phosphatase Receptor Type C (PTPRC), PTPRC (gene 5788) (UniProt P08575). Kind of assay: NVS_ENZ_hPTPRC: NovaScreen (NVS) Enzymatic Assay for human Protein Tyrosine Phosphatase Receptor Type C (PTPRC) (AID 2283212). In short, it runs like this: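 Yeast-extracted human PTPRC used in a cell-free colorimetric enzyme activity read-out, 1 h after dosing. Primary screen in duplicate at 25 uM; actives rerun in concentration-response up to 50 uM, DMSO as baseline.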
human Protein Tyrosine Phosphatase Receptor Type C (PTPRC), PTPRC (gene 5788), sequence (P08575 whole entry, looked up): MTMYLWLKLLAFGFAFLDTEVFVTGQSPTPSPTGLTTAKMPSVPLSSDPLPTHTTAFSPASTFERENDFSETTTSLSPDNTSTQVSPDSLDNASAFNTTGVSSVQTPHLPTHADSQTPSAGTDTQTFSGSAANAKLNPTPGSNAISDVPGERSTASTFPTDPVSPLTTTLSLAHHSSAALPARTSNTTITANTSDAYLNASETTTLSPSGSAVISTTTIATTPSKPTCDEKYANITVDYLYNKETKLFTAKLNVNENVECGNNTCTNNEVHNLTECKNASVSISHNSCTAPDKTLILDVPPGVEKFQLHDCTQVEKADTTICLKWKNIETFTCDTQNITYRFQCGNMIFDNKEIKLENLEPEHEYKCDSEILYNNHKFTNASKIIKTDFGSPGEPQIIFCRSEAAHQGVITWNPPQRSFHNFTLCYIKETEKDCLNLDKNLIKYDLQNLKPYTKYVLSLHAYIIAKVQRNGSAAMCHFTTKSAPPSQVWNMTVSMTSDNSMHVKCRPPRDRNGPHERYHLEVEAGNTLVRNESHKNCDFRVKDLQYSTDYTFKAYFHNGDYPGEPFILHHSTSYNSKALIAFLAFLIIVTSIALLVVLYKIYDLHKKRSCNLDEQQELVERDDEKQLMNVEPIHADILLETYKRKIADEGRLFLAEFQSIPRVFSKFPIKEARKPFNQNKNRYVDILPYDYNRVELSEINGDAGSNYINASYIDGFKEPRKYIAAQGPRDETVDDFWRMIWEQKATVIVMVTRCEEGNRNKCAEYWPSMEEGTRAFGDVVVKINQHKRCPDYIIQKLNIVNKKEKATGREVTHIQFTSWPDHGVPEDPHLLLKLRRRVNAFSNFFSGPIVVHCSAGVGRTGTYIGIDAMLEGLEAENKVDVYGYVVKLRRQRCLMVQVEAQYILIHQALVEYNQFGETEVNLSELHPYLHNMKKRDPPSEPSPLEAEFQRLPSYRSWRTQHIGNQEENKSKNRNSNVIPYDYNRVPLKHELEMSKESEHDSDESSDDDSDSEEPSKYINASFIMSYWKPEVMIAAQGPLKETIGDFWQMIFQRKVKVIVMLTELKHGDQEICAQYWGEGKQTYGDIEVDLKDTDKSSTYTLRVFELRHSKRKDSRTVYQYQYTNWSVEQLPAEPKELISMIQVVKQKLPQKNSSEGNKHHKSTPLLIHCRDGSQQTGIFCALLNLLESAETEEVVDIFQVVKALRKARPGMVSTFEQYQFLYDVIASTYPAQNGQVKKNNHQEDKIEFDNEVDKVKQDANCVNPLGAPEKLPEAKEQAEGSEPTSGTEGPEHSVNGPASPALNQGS
For the molecule `Cc1oc(-c2ccccc2)nc1CCOc1cccc2c1ccn2CCC(=O)O`, the AC50 is 5.98 µM (active).

Take `CCOc1ccc2c(c1)C(C)=CC(C)(C)N2`: the AC50 is 8.36 µM (active).

For `CCOC(=O)C(C)(C)Oc1ccc(Cl)cc1`, the result was inactive.

As for `CCCCCCCCCCCCCCOS(=O)(=O)O`, the AC50 was 24.2 µM (active).

For a further assay, the target named is human Tyrosine Protein Kinase Receptor Tie-2 (Tie2), TEK (gene 7010) (UniProt Q02763). As to the kind of experiment: NVS_ENZ_hTie2: NovaScreen (NVS) Enzymatic Assay for human Tyrosine Protein Kinase Receptor Tie-2 (Tie2) (AID 2283225). In short, it runs like this:
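Recombinant human Tie2 kinase activity was read cell-free by fluorescence with electrophoretic mobility shift, 1 hour after dosing. The screen used 25 uM in duplicate, then concentration-response up to 50 uM. Signal loss was scored against DMSO.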
Turning to `O=c1[nH]cnc2c1ncn2[C@H]1CC[C@@H](CO)O1`, the outcome was inactive.

With `Cc1ncc([C@@H](CCCCCCc2ccc3c(n2)NCCC3)CC(=O)O)cn1`, the molecule was classed as inactive.

Regarding `CCCC(CCC)C(=O)O`, the result was inactive.

Regarding `COCC(C)OCC(C)O` (stereo not drawn), the outcome was inactive.

For the molecule `O=C(Oc1ccccc1)c1cccc(C(=O)Oc2ccccc2)c1`, the molecule was classed as inactive.

Take `CCc1c(C(=O)NN2CCCCC2)nn(-c2ccc(Cl)cc2Cl)c1-c1ccc(Br)cc1`: the molecule was called inactive.

On to `NCCO`, for which the outcome was inactive.

With `CCOC(=O)C(C)(C)Oc1ccc(Cl)cc1`, the molecule was classed as inactive.

As to `O=C(O)C1(C(=O)Nc2ccc(Cl)cc2Cl)CC1`, the outcome was inactive.

Regarding `N[C@@H](Cc1cc(I)c(Oc2ccc(O)c(I)c2)c(I)c1)C(=O)O`, the call was inactive.

For `COc1ccc(OC(F)(F)F)cc1CN[C@H]1CCCN[C@H]1c1ccccc1`, the outcome was inactive.

For a further assay, the target named is rat Monoamine Oxidase, MAO-B, Central (MAOBC), Maob (gene 25750) (UniProt P19643). Kind of assay: NVS_ENZ_rMAOBC: NovaScreen (NVS) Enzymatic Assay for rat Monoamine Oxidase, MAO-B, Central (MAOBC) (AID 2283238). In short, it runs like this:
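MAO-B activity in rat brain tissue preparation, cell-free, measured radiometrically by scintillation counting 1.17 h after dosing. Screened in duplicate at 25 uM; actives then in concentration-response up to 50 uM. Loss of signal versus DMSO scored.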
For `CCOC(=O)c1ccc(O)cc1`, the call was inactive.

Take `Cc1oc(-c2ccccc2)nc1CCOc1ccc(C[C@H](Nc2ccccc2C(=O)c2ccccc2)C(=O)O)cc1`: the AC50 is 25 µM (active).

Consider `N[C@@H](Cc1cc(I)c(Oc2ccc(O)c(I)c2)c(I)c1)C(=O)O`, for which the result was inactive.

Take `O=C(O)c1ccccc1C(c1ccc(O)cc1)c1ccc(O)cc1`: the result was inactive.

Consider `COc1ccc(OC(F)(F)F)cc1CN[C@H]1CCCN[C@H]1c1ccccc1`, for which the result was inactive.

The target in a further assay is rat Gamma-Aminobutyric Acid Type A Receptor BDZ, alpha 6 site (GABARa6), Gabra6 (gene 29708) (UniProt P30191). Kind of assay: NVS_LGIC_rGABARa6: NovaScreen (NVS) Ligand-Gated Ion Channel Assay for rat Gamma-Aminobutyric Acid Type A Receptor BDZ, alpha 6 site (GABARa6) (AID 2283339). In short, it runs like this: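 Rat cerebellar membranes; radioligand binding, filtration and scintillation counting, read 1 h after dosing. Single-concentration duplicate screen at 25 uM, then concentration-response up to 50 uM for actives; loss of signal fitted versus DMSO baseline.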
rat Gamma-Aminobutyric Acid Type A Receptor BDZ, alpha 6 site (GABARa6), Gabra6 (gene 29708), sequence (P30191 whole entry, looked up): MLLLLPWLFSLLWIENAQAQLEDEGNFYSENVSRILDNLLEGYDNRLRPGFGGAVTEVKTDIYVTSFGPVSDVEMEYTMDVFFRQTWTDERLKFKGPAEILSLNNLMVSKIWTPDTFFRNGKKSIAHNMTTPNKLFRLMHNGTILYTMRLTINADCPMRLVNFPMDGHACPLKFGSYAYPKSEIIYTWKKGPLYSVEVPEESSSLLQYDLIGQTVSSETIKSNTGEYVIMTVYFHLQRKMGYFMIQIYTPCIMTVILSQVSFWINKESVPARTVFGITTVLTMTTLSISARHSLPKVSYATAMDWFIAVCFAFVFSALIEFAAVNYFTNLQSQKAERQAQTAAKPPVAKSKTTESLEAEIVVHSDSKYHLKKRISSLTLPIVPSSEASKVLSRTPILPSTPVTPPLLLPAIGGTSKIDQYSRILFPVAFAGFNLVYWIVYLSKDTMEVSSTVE
On to `CCCC(CCC)C(=O)O`, for which the result was inactive.

With `O=C(OCCOCCOC(=O)c1ccccc1)c1ccccc1`, the outcome was inactive.

Consider `Cc1c(-c2cccnc2)c2ccccc2n1CCCCC(=O)O`, for which the outcome was inactive.

Another assay deals with Bile acid receptor (Homo sapiens) (UniProt Q96RI1). As to the kind of experiment: NVS_NR_hFXR_Agonist: NovaScreen (NVS) Nuclear Receptor Binding Assay for human Farnesoid X Receptor Agonism (FXR) (AID 2283347). In short, it runs like this:
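Cell-free TR-FRET binding assay with extracted human FXR protein, agonist format, read 1 h after dosing. Primary screen at 25 uM single concentration in duplicate, actives retested in concentration series; gain of signal versus DMSO.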
On to `c1ccc(C[n+]2cccc3ccccc32)cc1`, for which the molecule was classed as inactive.

As for `COCC(C)OCC(C)O` (stereo not drawn), the result was inactive.

Take `CCc1c(C(=O)NN2CCCCC2)nn(-c2ccc(Cl)cc2Cl)c1-c1ccc(Br)cc1`: the call was inactive.

`O=C(O)C1(C(=O)Nc2ccc(Cl)cc2Cl)CC1`: the molecule was called inactive.

System in the next assay: not listed separately
Kind of assay: ATG_M_32_XSP2: Attagene TRANS-FACTORIAL Multi-Species (XSP2) HepG2 Assay for M19 Transcription Factor (Internal Marker) (AID 2283826). The procedure, abridged: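 HepG2 cells transiently transfected with GAL4-UAS reporter units; XSP2 panel included 3 nM 6-alpha-fluorotestosterone and 1.5 nM norgestrel for androgen receptor stimulation. Reporter mRNA read 24 h post-dosing by RT-PCR/capillary electrophoresis; fitted upward versus DMSO.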
For the molecule `Cc1oc(-c2ccccc2)nc1CCOc1ccc(C[C@H](Nc2ccccc2C(=O)c2ccccc2)C(=O)O)cc1`, the call was inactive.

Take `O=C(O)Cc1cc(I)c(Oc2ccc(O)c(I)c2)c(I)c1`: the result was inactive.

Take `N[C@@H](Cc1cc(I)c(Oc2ccc(O)c(I)c2)c(I)c1)C(=O)O`: the call was inactive.
